Compound activity from PubChem BioAssay.
The list is not random: actives were taken first. Their share in the collection is about 9.3%.
SMN2 splice up: SMN2 splice variant enhancement. HEK293 SMN2-luciferase splicing reporter, luminescence, 30-36 h. Potency, µM (highest dose often 46.1 µM), for the others: top-dose activity change, positive = activation, actives largely listed as activators. actives 2.8% (n = 210,000). AID 1458; also: % of control where 0% means no effect; nearly all actives have a fitted effect of over 55% in size
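HEK293 cells carry an SMN2 […]–luciferase reporter in which exon 7 inclusion puts luciferase in frame. Cells were plated 10-12 h before compound addition, then incubated 30-36 h at 37C. ONE-Glo luminescence was read; sodium butyrate at 4.5 mM final served as control.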
NPC1 prom act: NPC1 promoter activation; Huh7 NPC1 promoter luciferase reporter, 24 h; Potency, µM (doses to about 9.22 µM), inactives show top-dose activation, hits mostly activators; actives 2.4% (n = 320,000); AID 485313; also: % of control where 0% means no effect; nearly all actives have a fitted effect of over 60% in size
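Huh7 cells stably carrying NPC1 promoter–luciferase, plated in Opti-MEM with 10% FBS for 2 h, were exposed to compound in DMSO for 24 h at 37 °C; luciferase reagent was added for 10 min and luminescence read.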
Rab9 prom act: Rab9 promoter activation; Huh7 Rab9 promoter-luciferase reporter, luminescence, 24 h; Potency, µM (top dose mostly 9.22 µM), inactives show at the highest dose activation, negative = inhibition, actives largely listed as activators; actives 2.8% (n = 320,000); also: % of control where 0% means no effect; nearly all actives have a fitted effect of over 60% in size
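Measured in stably transfected Huh7 cells bearing a Rab9 promoter–luciferase construct: 24 h compound treatment at 37 °C, followed by luminescence detection.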
ELG1 repair inh: inhibitors of ELG1-dependent DNA repair in HEK293T cells; HEK293T ELG1-luciferase reporter, luminescence, 16 h; DNA damage induced by 5-fluorouridine; Potency, µM (series often up to 46.1 µM), inactives show at the top dose activity change, negative = inhibition, most hits filed as inhibitors; actives 2.3% (n = 330,000); also: % is scaled to controls: 0 for no effect and ±100 for the full control effect; nearly all actives have a fitted effect of over 55% in size
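Cells (2,000 per well) received 5-fluorouridine plus test compound or DMSO and were incubated 16 hr at 37 °C, 5% CO2. Luciferase activity was read by luminescence 30 min after ONE-Glo addition; signal suppression marked inhibition of damage-induced ELG1 function.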
ELG1 genotoxic: inducers of genotoxicity in HEK293T ELG1-luciferase cells; actives 1.3% (n = 330,000); AID 504466; HEK293T ELG1-luciferase reporter, luminescence, 16 h; Potency, µM (doses to about 46 µM), for inactives: top-dose activity change, positive = activation, most hits filed as activators; also: % of control where 0% means no effect; nearly all actives have a fitted effect of over 60% in size
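Luminescence read-out: rising ELG1-luciferase signal, reflecting elevated ELG1 protein under genetic stress, flags genotoxic compounds. Cells were treated for 16 hr at 37 °C before ONE-Glo detection.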
FLuc counter: inhibits or activates purified firefly luciferase, miR-21 counter-screen. AID 588342. purified FLuc, Km substrates, luminescence inhibition. P08659. actives 6.9% (n = 360,000). Potency, µM (highest dose often 57.5 µM), without a hit: at the top dose activity change, negative = inhibition, most hits filed as inhibitors;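 also: plate controls were vehicle for no effect and reference inhibitor for full effect; nearly all actives have a fitted effect of over 55% in size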
Target sequence (P08659 whole entry, looked up): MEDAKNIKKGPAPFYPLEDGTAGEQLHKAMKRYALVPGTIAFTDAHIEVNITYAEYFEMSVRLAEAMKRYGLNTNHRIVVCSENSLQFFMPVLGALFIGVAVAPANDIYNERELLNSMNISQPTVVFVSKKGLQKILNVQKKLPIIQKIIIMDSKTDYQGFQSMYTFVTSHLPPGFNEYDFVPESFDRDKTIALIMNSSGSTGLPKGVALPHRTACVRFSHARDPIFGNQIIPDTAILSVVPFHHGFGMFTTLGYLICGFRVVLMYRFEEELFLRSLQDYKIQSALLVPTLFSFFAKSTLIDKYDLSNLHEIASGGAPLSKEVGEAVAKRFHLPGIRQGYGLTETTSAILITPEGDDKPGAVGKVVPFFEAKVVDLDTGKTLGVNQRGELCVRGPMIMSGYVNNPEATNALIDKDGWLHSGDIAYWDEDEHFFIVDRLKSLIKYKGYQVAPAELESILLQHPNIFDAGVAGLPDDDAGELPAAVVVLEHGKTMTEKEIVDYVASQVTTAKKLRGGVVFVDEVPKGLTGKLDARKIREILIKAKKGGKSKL
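Purified P. pyralis luciferase, 10 nM final, with Km-level 10 uM D-luciferin and 10 uM ATP in 50 mM Tris acetate pH 7.5, 10 mM Mg acetate, 0.01% Tween-20, 0.05% BSA; 6-point qHTS titration about 60 µM downward; luminescence read.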
The depositor's hits bear a star; u = inconclusive; x = no result shown. Calls follow the shape of the dose curve; as a rule, active = well fitted curve in the direction sought with a large enough effect; inconclusive = small, poorly fitted or top-dose-only effect, or another doubt; inactive = no such curve, though single readings can be large; an effect the other way counts as inactive or inconclusive. Potency is read from the fitted curve at half-maximal effect.

SMILES	SMN2 splice up	NPC1 prom act	Rab9 prom act	ELG1 repair inh	ELG1 genotoxic	FLuc counter
CCc1ccc(Nc2nnc(SCC(=O)Nc3cccnc3Cl)s2)cc1	x	-2.7%	4.0%	-21.4%	5.9%	1.35µM*
CCCn1c(=O)cc(N)n(-c2ccc(OC(F)(F)F)cc2)c1=O	x	2.0%	-5.6%	1.3%	0.2%	-1.6%
Cc1ccc(C)c(N2N=C(C(=O)Nc3ccccc3N3CCCC3)CCC2=O)c1	x	-5.2%	6.1%	u	-17.1%	2.0%
COc1cccc2c1OC[C@@H](CO)[C@H]2N(C)C(=O)Nc1ccccc1	1.5%	0.3%	4.1%	-2.0%	0.8%	1.3%
C=CCN1/C(=C(\C#N)C2=NS(=O)(=O)c3ccccc32)N(C)c2ccccc21	-2.5%	0.3%	-0.3%	0.0%	-2.9%	6.6%
CCOC(=O)c1cccc(NC(=O)c2sc3nc[nH]c(=O)c3c2C)c1	x	x	x	x	x	15.1µM*
COc1ccc(C(=O)N2CCCC(c3nc(-c4cc(OC)c(OC)c(OC)c4)no3)C2)cc1 (centres undefined)	-8.9%	-1.1%	-2.6%	7.31µM*	-4.4%	3.0%
O=[N+]([O-])c1ccccc1N/N=C/c1c[nH]c2ccccc12	12.6µM*	u	1.5%	u	4.11µM*	4.26µM*
CC1=NN(C(C#N)c2c(C)nn(Cc3ccccc3)c2C)C(C)(C)C1 (centres undefined)	-0.1%	-4.9%	-14.7%	-3.3%	4.8%	-1.6%
COc1ccc(-c2cc3c(=O)n(CC(=O)NCCCN4CCC(N5CCCCC5)CC4)ncn3n2)cc1	x	u	22.2%	u	9.1%	10.7µM*
COc1ccc(CN(C)C(=O)C2CCN(C(=O)Nc3ccccc3)CC2)cc1OC	x	-1.8%	21.0%	10.9%	3.0%	1.4%
O=C(COC(=O)c1ccc(O)cc1O)Nc1ccc2c(c1)OCCO2	x	-0.2%	-1.6%	u	u	15.1µM*
COc1ccc(-c2cccc(C(=O)NCC(=O)O)c2)cc1	u	14.9%	24.7%	u	u	13.5µM*
Cc1c(NC(=O)OCc2ccccc2)c(=O)n(-c2ccccc2)n1C	8.1%	-0.7%	0.8%	-2.5%	1.2%	0.2%
COc1ccc2c(c1OC)C(=O)N(c1ccccn1)C2	11.2µM*	3.16µM*	2.24µM*	u	9.2µM*	10.7µM*
CN(C)c1cccc(C(=O)NCc2ccc(Cl)cc2)c1	-22.8%	-0.3%	-0.7%	u	-4.5%	-17.4%
Cc1[nH]c2ccccc2c1C(=O)C(=O)Nc1ccc2c(c1)OCO2	x	u	u	u	17.1%	16.9µM*
O=C1c2ccccc2C(=O)C1c1ccncc1	7.94µM*	1.26µM*	0.501µM*	u	3.16µM*	3.38µM*
Cc1c(NC(=O)c2cc3ccccc3c(=O)s2)c(=O)n(-c2ccccc2)n1C	3.1%	-0.2%	-7.8%	-13.3%	-4.1%	2.0%
CC(C)[C@H](Nc1ccc(C(F)(F)F)cc1[N+](=O)[O-])C(=O)O	x	-1.1%	2.6%	4.9%	-1.6%	0.9%
COc1ccccc1NC(=O)Nc1nc(CC(=O)Nc2cccc(F)c2)cs1	x	-5.7%	7.5%	u	-9.0%	16.9µM*
CC1CCCCC1NC(=O)NC(=O)CCl (centres undefined)	-128.0%	-13.4%	-6.9%	20.6µM*	-8.9%	2.9%
CC(C)(C)C1CCC(=NOC(=O)c2ccc(F)cc2)CC1 (centres undefined)	1.3%	-6.9%	3.4%	12.5%	-0.3%	19µM*
O=C(CN1CCC(C(=O)c2ccc(F)cc2)CC1)Nc1ccccc1	-76.3%	1.2%	2.3%	-14.2%	-5.0%	0.4%
COc1ccc(N=c2scc(-c3ccc(S(=O)(=O)N4CCOCC4)cc3)n2CCCO)cc1	-96.5%	-19.7%	-19.2%	14.6µM*	-9.2%	-0.2%
SMILES	SMN2 splice up	NPC1 prom act	Rab9 prom act	ELG1 repair inh	ELG1 genotoxic	FLuc counter
CS(=O)(=O)N1CCN(c2ccc(NC(=O)c3ccc(Br)o3)cc2)CC1	7.08µM*	2.82µM*	3.16µM*	u	1.46µM*	-15.4%
Cc1ccc(C(=O)O)c(C(=O)Nc2nc(C)cs2)c1	-7.6%	-0.1%	-1.4%	-3.8%	1.0%	-1.3%
OCC1O[C@H](Oc2ccc(O)cc2)C(O)C(O)C1O (some centres undefined)	-11.7%	x	x	x	x	x
FC(F)C(F)(F)C1=CC(c2cccs2)=NCCN1	0.708µM*	-1.6%	0.1%	-0.6%	-1.8%	7.0%
O=C(Nc1nnc(-c2ccccc2F)s1)c1cccnc1	u	2.24µM*	2µM*	u	u	9.53µM*
Cc1cc(C(F)(F)F)n2ncc(C(=O)O)c2n1	-3.4%	2.9%	-6.7%	0.7%	2.3%	0.1%
CCC(C)N(C(=O)Cn1c(=O)cnc2ccccc21)C1CCS(=O)(=O)C1 (centres undefined)	x	-3.2%	-2.6%	14.3%	1.8%	4.6%
Cc1ccc(NC(=S)NC(=O)C2CCCC2)cc1C	x	3.16µM*	2.51µM*	u	u	10.7µM*
CCN1CCN(Cc2c(O)c(Cl)cc3c(C)cc(=O)oc23)CC1	-18.7%	-0.8%	3.9%	0.6%	15.0%	1.1%
COC(=O)C1(C)NC(c2ccccc2C)C2C(=O)N(c3ccccc3)C(=O)C21 (centres undefined)	x	-1.4%	-0.9%	-21.2%	-2.1%	3.9%
Cc1ccc2oc(-c3ccc(NC(=O)c4cccnc4)cc3)nc2c1	2µM*	2.51µM*	2.24µM*	u	u	6.01µM*
CCOC(=O)c1cc(-c2c(Cl)cccc2Cl)no1	x	-1.2%	0.3%	13µM*	-7.5%	-0.9%
CCCCOC(=O)c1cccc(NC(=O)c2cc3ccccc3o2)c1	3.55µM*	x	x	x	x	8.49µM*
Cc1ccc2[nH]c(=O)c(-c3noc(CC(C)C)n3)cc2c1	x	1.7%	-0.3%	-7.8%	1.2%	-16.7%
CC(=O)C1=C(O)C(=O)N(Cc2ccco2)C1c1ccccc1F (centres undefined)	-1.8%	2.4%	6.0%	2.8%	1.0%	u
CCS(=O)(=O)N1CCC(NC(=O)C(Cc2ccc(OC)c(OC)c2)NC(C)=O)CC1 (centres undefined)	x	6.1%	0.5%	-13.6%	-2.4%	-2.7%
CCOc1cccc(C(=O)NC(=S)Nc2ccc3c(c2)OCCO3)c1	30.3%	20.4%	u	u	u	8.49µM*
COc1ccccc1NC(=O)CSc1nccn1Cc1ccc(F)cc1	x	-3.0%	11.5%	8.0%	-2.7%	0.7%
COc1ccc(NC(=O)c2ccccc2NC(=O)c2ccccc2)cc1	x	16.1%	7.7%	u	5.5%	u
Cc1cccc(NC(=O)C(C)SCc2nc3sc4c(c3c(=O)[nH]2)CCCC4)n1 (centres undefined)	x	-8.2%	-7.4%	-1.0%	-3.0%	0.6%
COc1cc(OC)cc(C(=O)NCC(=O)Nc2ccc(-c3ccccc3)cc2)c1	x	-5.5%	27.6%	u	u	15.1µM*
O=C(NNC(=O)c1cccc(C(F)(F)F)c1)c1ccncc1	x	0.6%	-3.8%	7.0%	2.1%	-10.8%
